# Data: PubChem BioAssay AID1159580 (chemical genetic matrix, 2015)
# Hit rate of the full screen: of about 5,500 compounds, about 2,000 (36%) were called active. Another 18% or so got no clear call; they are omitted. The list shows a part of the results. Unmarked numbers belong to inactive results. No stated cut-off is given here; in the data, active means normalized growth mostly below about 0.91 (no sharp cut-off); inconclusive means no clear call, values can overlap the other calls; inactive means mostly above about 0.92.
# Experiment: chemical genetic growth profiling, strain panel (AID 1159580);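 further: tested at 20 µM; growth read once vehicle control cultures reached saturation at 30 °C; 1 = growth at the plate median or of vehicle wells; lower values mean less growth of the strain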
# Conditions: growth OD
structure (smiles),measurement,setting,value
N=C(N)c1ccc(OCCCCCOc2ccc(C(=N)N)cc2)cc1,normalized growth,"S. cerevisiae deletion strains, locus YJR043C, strain POL32, hits give low values",0.909
same,normalized growth,"S. cerevisiae deletion strains, locus YJR075W, strain HOC1, hits give low values",0.918
same,normalized growth,"S. cerevisiae deletion strains, locus YKL009W, strain mrt4, hits give low values",0.942
same,normalized growth,"S. cerevisiae deletion strains, locus YKL068W, hits give low values",0.92 (active)
same,normalized growth,"S. cerevisiae deletion strains, locus YKL085W, strain MDH1 (second series), hits give low values",0.936
same,normalized growth,"S. cerevisiae deletion strains, locus YKL085W, strain MDH1, hits give low values",0.936
same,normalized growth,"S. cerevisiae deletion strains, locus YKL160W, strain elf1, hits give low values",0.948
same,normalized growth,"S. cerevisiae deletion strains, locus YKL190W, strain CNB1, hits give low values",0.959
same,normalized growth,"S. cerevisiae deletion strains, locus YKR001C, strain vps1, hits give low values",0.952
same,normalized growth,"S. cerevisiae deletion strains, locus YKR026C, strain gcn3, hits give low values",0.967
same,normalized growth,"S. cerevisiae deletion strains, locus YKR091W, strain srl3, hits give low values",0.961
same,normalized growth,"S. cerevisiae deletion strains, locus YLL001W, strain dnm1, hits give low values",0.916
same,normalized growth,"S. cerevisiae deletion strains, locus YLL026W, hits give low values",0.97
same,normalized growth,"S. cerevisiae deletion strains, locus YLL041C, strain sdh2, hits give low values",0.974
same,normalized growth,"S. cerevisiae deletion strains, locus YLR027C, strain aat2, hits give low values",0.951
same,normalized growth,"S. cerevisiae deletion strains, locus YLR039C, strain RIC1, hits give low values",1.09
same,normalized growth,"S. cerevisiae deletion strains, locus YLR058C, strain SHM2, hits give low values",0.977
same,normalized growth,"S. cerevisiae deletion strains, locus YLR102C, strain apc9, hits give low values",0.939
same,normalized growth,"S. cerevisiae deletion strains, locus YLR221C, strain rsa3, hits give low values",0.958
same,normalized growth,"S. cerevisiae deletion strains, locus YLR258W, strain gsy2, hits give low values",0.963
same,normalized growth,"S. cerevisiae deletion strains, locus YLR262C, strain YPT6 (second series), hits give low values",0.988
same,normalized growth,"S. cerevisiae deletion strains, locus YLR262C, strain YPT6, hits give low values",1.11
same,normalized growth,"S. cerevisiae deletion strains, locus YLR268W, strain sec22, hits give low values",0.887
same,normalized growth,"S. cerevisiae deletion strains, locus YLR320W, strain mms22, hits give low values",0.89
same,normalized growth,"S. cerevisiae deletion strains, locus YLR330W, strain CHS5, hits give low values",0.999
same,normalized growth,"S. cerevisiae deletion strains, locus YLR342W, strain FKS1 (second series), hits give low values",0.89
same,normalized growth,"S. cerevisiae deletion strains, locus YLR342W, strain FKS1, hits give low values",0.958
same,normalized growth,"S. cerevisiae deletion strains, locus YLR357W, strain rsc2, hits give low values",0.979
same,normalized growth,"S. cerevisiae deletion strains, locus YLR370C, strain arc18, hits give low values",0.954
same,normalized growth,"S. cerevisiae deletion strains, locus YLR371W, strain rom2, hits give low values",0.929
same,normalized growth,"S. cerevisiae deletion strains, locus YLR384C, strain iki3, hits give low values",0.944
same,normalized growth,"S. cerevisiae deletion strains, locus YLR418C, strain cdc73, hits give low values",0.789 (active)
same,normalized growth,"S. cerevisiae deletion strains, locus YML016C, strain PPZ1, hits give low values",0.991
same,normalized growth,"S. cerevisiae deletion strains, locus YML032C, strain rad52, hits give low values",0.828 (active)
same,normalized growth,"S. cerevisiae deletion strains, locus YML120C, strain ndi1, hits give low values",0.956
same,normalized growth,"S. cerevisiae deletion strains, locus YML124C, strain tub3, hits give low values",0.943
same,normalized growth,"S. cerevisiae deletion strains, locus YMR058W, strain fet3, hits give low values",0.828 (active)
same,normalized growth,"S. cerevisiae deletion strains, locus YMR078C, strain ctf18, hits give low values",0.912
same,normalized growth,"S. cerevisiae deletion strains, locus YMR125W, strain sto1, hits give low values",0.949
same,normalized growth,"S. cerevisiae deletion strains, locus YMR129W, hits give low values",0.974
same,normalized growth,"S. cerevisiae deletion strains, locus YMR205C, strain PFK2, hits give low values",0.758 (active)
same,normalized growth,"S. cerevisiae deletion strains, locus YMR223W, strain ubp8, hits give low values",0.868 (active)
same,normalized growth,"S. cerevisiae deletion strains, locus YMR231W, strain pep5, hits give low values",0.965
same,normalized growth,"S. cerevisiae deletion strains, locus YMR263W, strain SAP30, hits give low values",0.93
same,normalized growth,"S. cerevisiae deletion strains, locus YMR307W, strain GAS1, hits give low values",0.554 (active)
same,normalized growth,"S. cerevisiae deletion strains, locus YNL067W, strain RPL9B, hits give low values",0.93
same,normalized growth,"S. cerevisiae deletion strains, locus YNL071W, strain lat1, hits give low values",0.957
same,normalized growth,"S. cerevisiae deletion strains, locus YNL128W, strain TEP1, hits give low values",0.926
same,normalized growth,"S. cerevisiae deletion strains, locus YNL153C, strain GIM3, hits give low values",0.958
same,normalized growth,"S. cerevisiae deletion strains, locus YNL209W, strain ssb2, hits give low values",0.948
same,normalized growth,"S. cerevisiae deletion strains, locus YNL233W, strain BNI4, hits give low values",0.927
same,normalized growth,"S. cerevisiae deletion strains, locus YNL248C, strain rpa49, hits give low values",0.955
same,normalized growth,"S. cerevisiae deletion strains, locus YNL250W, strain rad50, hits give low values",0.894 (active)
same,normalized growth,"S. cerevisiae deletion strains, locus YNL271C, strain bni1, hits give low values",0.929
same,normalized growth,"S. cerevisiae deletion strains, locus YNL298W, strain CLA4, hits give low values",0.931
same,normalized growth,"S. cerevisiae deletion strains, locus YNL307C, strain MCK1, hits give low values",0.811 (active)
same,normalized growth,"S. cerevisiae deletion strains, locus YNL322C, strain KRE1 (second series), hits give low values",0.918
same,normalized growth,"S. cerevisiae deletion strains, locus YNL322C, strain KRE1, hits give low values",0.972
same,normalized growth,"S. cerevisiae deletion strains, locus YNR049C, strain mso1, hits give low values",0.941
same,normalized growth,"S. cerevisiae deletion strains, locus YNR052C, strain pop2, hits give low values",0.823 (active)
same,normalized growth,"S. cerevisiae deletion strains, locus YOL006C, strain TOP1, hits give low values",1.11
same,normalized growth,"S. cerevisiae deletion strains, locus YOL012C, strain htz1",0.566
same,normalized growth,"S. cerevisiae deletion strains, locus YOL147C, strain pex11, hits give low values",0.939
same,normalized growth,"S. cerevisiae deletion strains, locus YOR001W, strain rrp6, hits give low values",0.94
same,normalized growth,"S. cerevisiae deletion strains, locus YOR061W, strain CKA2, hits give low values",0.964
same,normalized growth,"S. cerevisiae deletion strains, locus YOR069W, strain VPS5, hits give low values",0.964
same,normalized growth,"S. cerevisiae deletion strains, locus YOR070C, strain gyp1, hits give low values",0.97
same,normalized growth,"S. cerevisiae deletion strains, locus YOR080W, strain dia2, hits give low values",0.936
same,normalized growth,"S. cerevisiae deletion strains, locus YOR083W, strain WHI5, hits give low values",0.927
same,normalized growth,"S. cerevisiae deletion strains, locus YOR106W, strain vam3, hits give low values",0.997
same,normalized growth,"S. cerevisiae deletion strains, locus YOR136W, strain idh2, hits give low values",0.95
same,normalized growth,"S. cerevisiae deletion strains, locus YOR144C, strain elg1, hits give low values",0.921 (active)
same,normalized growth,"S. cerevisiae deletion strains, locus YOR184W, strain ser1, hits give low values",0.832 (active)
same,normalized growth,"S. cerevisiae deletion strains, locus YOR265W, strain rbl2, hits give low values",0.962
same,normalized growth,"S. cerevisiae deletion strains, locus YOR270C, strain vph1, hits give low values",1.17
same,normalized growth,"S. cerevisiae deletion strains, locus YOR290C, strain snf2, hits give low values",0.946
same,normalized growth,"S. cerevisiae deletion strains, locus YOR316C, strain cot1, hits give low values",0.943
same,normalized growth,"S. cerevisiae deletion strains, locus YPL051W, strain arl3, hits give low values",0.98
same,normalized growth,"S. cerevisiae deletion strains, locus YPL055C, strain LGE1, hits give low values",0.943
same,normalized growth,"S. cerevisiae deletion strains, locus YPL078C, strain atp4, hits give low values",1.03
same,normalized growth,"S. cerevisiae deletion strains, locus YPL106C, strain sse1, hits give low values",0.948
same,normalized growth,"S. cerevisiae deletion strains, locus YPL240C, strain hsp82, hits give low values",0.989
same,normalized growth,"S. cerevisiae deletion strains, locus YPL241C, strain CIN2, hits give low values",0.973
same,normalized growth,"S. cerevisiae deletion strains, locus YPR119W, strain clb2, hits give low values",0.934
same,normalized growth,"S. cerevisiae deletion strains, locus YPR141C, strain kar3, hits give low values",0.905 (active)
same,normalized growth,"S. cerevisiae deletion strains, locus YPR163C, strain tif3, hits give low values",0.901 (active)
same,normalized growth,"S. cerevisiae deletion strains, locus YPR167C, strain met16, hits give low values",0.944
same,normalized growth,"S. cerevisiae deletion strains, strain wtn01, hits give low values",0.891 (active)
same,normalized growth,"S. cerevisiae strains, strain wild type, hits give low values",0.94
